# Experimental data: ChEMBL document CHEMBL3988442, “University of Dundee, Small-Polar-MMV Screening Library” (2021)
# Out of some 69,000 compounds screened, about 1,000 (1.4%) showed an effect of 50% or more. For the sample, strong results were picked, then their nearest neighbours and some compounds at random.
# System: Leishmania donovani
# Test: Leishmania intramacrophage assay
# Assay type: functional, organism-based
# Set-up: scale not given: in the data most compounds retested in dose-response had high values
structure (smiles),measurement,setting,value
Cc1cc(CNS(=O)(=O)CCCC#N)ccc1N(C)C,Percent Effect,"30.3 µM, […]",31.94%
CCOc1ncnc2c1CCN(Cc1csc(C)n1)CC2.O=C(O)C(F)(F)F,Percent Effect,"30.3 µM, […]",25.55%
CCOc1cc2c(cc1CNC(Cc1cccs1)c1nccs1)OCO2.Cl (stereo not drawn),Percent Effect,"30.3 µM, […]",32.16%
Cc1[nH]c(-c2ccccc2)nc1C(=O)N1CCC(O)(CO)CC1,Percent Effect,"30.3 µM, […]",20.13%
Cc1[nH]c(-c2ccccc2)nc1C(=O)N1CCC2(CCCO2)CC1,Percent Effect,"30.3 µM, […]",62.09%
Cc1nccc(-c2ccccc2)c1C(=O)N1CCC2(CCCO2)CC1,Percent Effect,"30.3 µM, […]",-0.7591%
CS(=O)(=O)Cc1cccc(C(=O)N2CCCC(n3cccn3)C2)c1 (stereo not drawn),Percent Effect,"30 µM, 30.03 µM",-5.751%
CCc1ccc(C(=O)N2CCC(c3nncn3CC)CC2)o1,Percent Effect,"30.3 µM, […]",-10.9%
COc1cc(CNC(=O)c2csc(Br)c2)ccn1,Percent Effect,"30.3 µM, […]",18.58%
Cc1cc(CN(CC(N)=O)CC(C)C)no1,Percent Effect,"30.3 µM, […]",34.93%
Cc1cc(CN(CC(N)=O)CC(C)C)on1,Percent Effect,"30.3 µM, […]",34.94%
Cc1ccc(-c2cc(CN(CC(N)=O)CC(C)C)on2)cc1,Percent Effect,"30.3 µM, […]",57.13%
CN(C)C(=O)CO[C@H]1CN(Cc2ccc3c(c2)OCO3)[C@@H]2COC[C@H]12.O=C(O)C(F)(F)F,Percent Effect,"30.3 µM, […]",10.2%
O=C(O)Cc1cccc(-n2ccnc2-c2ccc(Cl)s2)c1,Percent Effect,"30.3 µM, […]",-13.71%
CC(NC(=O)NCCCO)c1ccc2c(c1)NC(=O)CO2 (stereo not drawn),Percent Effect,30 µM,9.165%
CC(NC(=O)C1CCN(C(C)C)CC1)c1nncn1C1CCCC1 (stereo not drawn),Percent Effect,"30.3 µM, […]",38.57%
CC(NC(=O)C1CCCC1)c1nncn1C(C)C (stereo not drawn),Percent Effect,"30.3 µM, […]",53.36%
CC(NC(=O)C1CCN(C(=O)C2CC2)CC1)c1nncn1C(C)C (stereo not drawn),Percent Effect,"30.3 µM, […]",27.99%
Cc1ccc(CN2CCOC3(CCCN(c4cccc(F)c4)C3)C2)o1.O=C(O)C(F)(F)F.O=C(O)C(F)(F)F (stereo not drawn),Percent Effect,"30.3 µM, […]",23.02%
O=C(NCCCOC1CCCCC1)C1NCCc2[nH]cnc21 (stereo not drawn),Percent Effect,"30.3 µM, […]",6.477%
COC(=O)NCC(=O)N1CCC(c2cc3ccccc3[nH]2)CC1,Percent Effect,"30.3 µM, […]",11.64%
N#CCCCS(=O)(=O)NC1(c2cccc(Cl)c2)CC1,Percent Effect,"30.3 µM, […]",17.77%
CCS(=O)(=O)N1CCc2ccc(NC(=O)Nc3cccc(F)c3)cc21,Percent Effect,"30.3 µM, […]",17.8%
CCS(=O)(=O)N1CCc2ccc(NC(=O)Nc3ccccc3)cc21,Percent Effect,"30.3 µM, […]",14.09%
CCS(=O)(=O)N1CCc2ccc(NC(=O)Nc3cccc(SC)c3)cc21,Percent Effect,"30 µM, 30.03 µM",59.71%
CC(=O)N(Cc1ncc(C(C)C)o1)C1CCN(Cc2cc(C)no2)C1 (stereo not drawn),Percent Effect,30 µM,25.52%
O=C1CN(C(=O)C2CN(c3ccccc3)CCO2)CCN1 (stereo not drawn),Percent Effect,"30.3 µM, […]",40.28%
CC(C)n1c(=O)c2ccccc2n(CCN(C)C)c1=O.Cl,Percent Effect,"30.3 µM, […]",50.24%
CC(C)n1c(=O)c2ccccc2n(CCN2CCCCC2)c1=O,Percent Effect,"30.3 µM, […]",52.87%
CN(C)CCn1c(=O)n(C)c(=O)c2ccccc21.Cl,Percent Effect,"30.3 µM, […]",-33.87%
CC(C)n1c(=O)c2ccccc2n(CCCN(C)C)c1=O.Cl,Percent Effect,"30.3 µM, […]",-9.627%
O=C(NCCCN1CCCCC1)c1n[nH]c(=O)c2ccccc12,Percent Effect,"30.3 µM, […]",20.29%
O=C(NCCN1CCCCCC1)c1n[nH]c(=O)c2ccccc12,Percent Effect,"30.3 µM, […]",-32.33%
CCOCCn1nnc(C2(NC(=O)c3ccccc3)CCCC2)n1,Percent Effect,"30 µM, 30.03 µM",1.124%
CN(Cc1ccncn1)C(=O)C1(Oc2ccc(Cl)cc2)CCNCC1,Percent Effect,"30.3 µM, […]",12.34%
CN(Cc1ccoc1)C(=O)C1(Oc2ccc(Cl)cc2)CCNCC1,Percent Effect,"30.3 µM, […]",-16.66%
Cc1ccc(OC2(C(=O)N(C)Cc3ccoc3)CCNCC2)cc1,Percent Effect,"30.3 µM, […]",83.11%
NC(=O)c1cccc2nc([C@H]3CCN(Cc4ccccn4)C3)[nH]c12,Percent Effect,"30.3 µM, […]",53.25%
NC(=O)c1cccc2nc([C@H]3CCN(Cc4ccccc4F)C3)[nH]c12,Percent Effect,"30.3 µM, […]",22.02%
Cc1ccc(CN2CC[C@H](c3nc4cccc(C(N)=O)c4[nH]3)C2)cc1,Percent Effect,"30.3 µM, […]",-18.93%
c1ccc(C(CC2CN(Cc3c[nH]cn3)CCO2)c2ccccc2)cc1 (stereo not drawn),Percent Effect,"30.3 µM, […]",20.85%
CN(C)S(=O)(=O)N(C)C(c1cccc(F)c1)c1ccccn1 (stereo not drawn),Percent Effect,30 µM,24.26%
Clc1ccc(CN2CCC(C3CCN(Cc4cccnc4)CC3)C2)cc1 (stereo not drawn),Percent Effect,"30.3 µM, […]",51.57%
Clc1cccnc1N1CCC(C2CCN(Cc3cccnc3)CC2)C1 (stereo not drawn),Percent Effect,"30.3 µM, […]",-17.23%
Clc1ccc(N2CCC(C3CCN(Cc4cccnc4)CC3)C2)nc1 (stereo not drawn),Percent Effect,"30.3 µM, […]",-2.762%
Cc1ncsc1C(=O)N(C)Cc1ccncc1,Percent Effect,"30 µM, 30.03 µM",-5.146%
Cc1ncsc1CN(Cc1ccccc1)Cc1ncc[nH]1,Percent Effect,"30.3 µM, […]",-37.36%
Cc1ncsc1CN(Cc1ccccc1)Cc1ccncc1,Percent Effect,"30.3 µM, […]",55.73%
Cc1noc(C2CCN(CC(=O)N3CCNC(=O)C3)CC2)n1,Percent Effect,"30.3 µM, […]",-15.33%
O=C(O)C1(Cc2cccc(Cl)c2)CCCN(c2ncnc3[nH]ccc23)C1 (stereo not drawn),Percent Effect,"30.3 µM, […]",20.11%
CCCSc1nn(CCCN(C)C)c2nc3sc(C)c(CC)c3c(=O)n12,Percent Effect,"30.3 µM, […]",-2.726%
O=C(c1ccoc1)N1Cc2cnn(CC3CC3)c2C(COCC2CC2)C1 (stereo not drawn),Percent Effect,"30.3 µM, […]",-14.05%
CC(C)C(=O)N1CCC(c2c(C(N)=O)sc3ccccc23)C1 (stereo not drawn),Percent Effect,"30.3 µM, […]",2.33%
CC(C)S(=O)(=O)CCN1CCN(C(C#N)c2ccccc2)CC1 (stereo not drawn),Percent Effect,"30.3 µM, […]",27.38%
CS(=O)(=O)CCCN1CCN(C(C#N)c2ccccc2)CC1 (stereo not drawn),Percent Effect,"30.3 µM, […]",16.78%
CCCS(=O)(=O)CCN1CCN(C(C#N)c2ccccc2)CC1 (stereo not drawn),Percent Effect,"30.3 µM, […]",50.86%
CC(C)c1nc(C2CCCN(C(=O)CCc3cscn3)C2)no1 (stereo not drawn),Percent Effect,30 µM,12.46%
Cc1oncc1C(=O)NCC1(O)CCc2ccccc2C1 (stereo not drawn),Percent Effect,"30.3 µM, […]",25.53%
Cc1nn(C)c(Cl)c1CNCc1cccnc1N1CCCCC1.Cl,Percent Effect,"30.3 µM, […]",-11.04%
Cc1nn(C)c(Cl)c1CNCc1cccnc1N1CCOCC1.Cl,Percent Effect,"30 µM, 30.03 µM",2.073%
Cc1nn(C)c(Cl)c1CNCc1cccnc1N1CCN(C)CC1.Cl,Percent Effect,"30 µM, 30.03 µM",52.88%
Cc1ccc(C)c(S(=O)(=O)CCNC2CCc3ncnn3C2)c1 (stereo not drawn),Percent Effect,30 µM,28.38%
CCc1ncc(CN[C@@H]2CCCN(C(C)=O)[C@H]2c2ccc(C)s2)cn1.Cl,Percent Effect,"30.3 µM, […]",12.48%
CC(C)c1nc(-c2cc(C(=O)NCCCO)c3ccccn23)cs1,Percent Effect,"30.3 µM, […]",30%
Cc1nc(-c2cc(C(=O)NCCN3CCOCC3)c3ccccn23)cs1.O=C(O)C(F)(F)F,Percent Effect,"30.3 µM, […]",-52.36%
CC(C)c1nc(-c2cc(C(=O)NCCN(C)C)c3ccccn23)cs1.O=C(O)C(F)(F)F,Percent Effect,"30.3 µM, […]",74.71%
CC(C)c1nc(-c2cc(C(=O)N3CCN(C)CC3)c3ccccn23)cs1.O=C(O)C(F)(F)F,Percent Effect,"30.3 µM, […]",16.88%
CC(C)c1nc(-c2cc(C(=O)O)c3ccccn23)cs1,Percent Effect,"30.3 µM, […]",-0.8279%
Cc1cnc(CNc2ccc(C(=O)NCc3ccco3)cc2C)o1,Percent Effect,"30.3 µM, […]",-20.82%
O=C(O)C(F)(F)F.c1cc(CNCC2Cn3nncc3CO2)co1 (stereo not drawn),Percent Effect,"30.3 µM, […]",20.1%
CCCn1nnnc1COC(=O)C1COc2ccc(Cl)cc2C1 (stereo not drawn),Percent Effect,"30.3 µM, […]",-4.057%
O=C(NCC1(c2cccc(F)c2)CC1)N1CCC2(CCOC2)C1 (stereo not drawn),Percent Effect,"30.3 µM, […]",-5.939%
CC1(C)OC(=O)N(CC(=O)N2CCC(c3ccccc3Cl)C2)C1=O (stereo not drawn),Percent Effect,"30.3 µM, […]",16.86%
CC(=O)N1CCC(Cc2cnc(C(=O)N3CCCC3)cn2)C1 (stereo not drawn),Percent Effect,"30.3 µM, […]",-5.476%
CCOCc1ccccc1CNc1ccc2nncn2n1,Percent Effect,"30.3 µM, […]",18.04%
CCn1ncc(Nc2[nH]cnc3nc(C)nc2-3)c1C,Percent Effect,"30.3 µM, […]",-7.482%
CCn1ncc(Nc2[nH]cnc3nncc2-3)c1C,Percent Effect,"30.3 µM, […]",61.85%
CCn1ncc(CNc2[nH]cnc3nncc2-3)c1C,Percent Effect,"30.3 µM, […]",46.44%
N#Cc1c(F)cccc1N1CCCC(C(=O)Nc2nccs2)C1 (stereo not drawn),Percent Effect,"30.3 µM, […]",38.57%
CN(c1ccc(CNC(=O)c2c[nH]c(=O)c(Cl)c2)cc1)C1CCCCC1,Percent Effect,"30.3 µM, […]",30.08%
Cc1ccc(C(=O)NCc2ccc(N(C)C)cc2)cn1,Percent Effect,"30.3 µM, […]",1.485%
CN(c1ccc(CNC(=O)c2ccc(O)nc2)cc1)C1CCCCC1,Percent Effect,"30.3 µM, […]",57.37%
CNC(=O)c1cc(C)n(-c2ccccc2)n1,Percent Effect,"30.3 µM, […]",21.3%
Cc1nnc(CN(C)C2CCN(Cc3nc4ccccc4n3C)C2)o1 (stereo not drawn),Percent Effect,30 µM,31.75%
Cc1cnc(CN(C)C2CCN(Cc3nc4ccccc4o3)C2)o1 (stereo not drawn),Percent Effect,30 µM,8.725%
Cc1cnc(CN(C)C2CCN(Cc3nc4ccccc4n3C)C2)o1 (stereo not drawn),Percent Effect,"30 µM, 30.03 µM",57.21%
CC(=O)N(Cc1ncc(C)o1)C1CCN(Cc2cccc(C#N)c2)C1 (stereo not drawn),Percent Effect,"30 µM, 30.03 µM",6.646%
CC(=O)N(Cc1ncc(C)o1)C1CCN(Cc2ccncc2Cl)C1 (stereo not drawn),Percent Effect,"30 µM, 30.03 µM",31.13%
O=C(c1ccccc1O)N1CCn2c(nnc2C(F)(F)F)C1,Percent Effect,"30.3 µM, […]",-5.557%
CCN(CC)Cc1cc(=O)n2c(n1)CN(C(=O)c1ccc[nH]1)CCC2,Percent Effect,"30.3 µM, […]",36.34%
c1ccc(-c2nnc3ccc(N4CCC5(CCOC5)C4)nn23)cc1 (stereo not drawn),Percent Effect,"30.3 µM, […]",-7.106%
CCN(CCCNC(=O)Nc1ccccc1C(C)C)S(C)(=O)=O,Percent Effect,"30.3 µM, […]",27.9%
O=C(NCCCN1CCOCC1)c1ccc(-n2ccc3ccccc32)s1,Percent Effect,"30.3 µM, […]",90.86%
O=C(NCCN1CCOCC1)c1ccc(-n2ccc3ccccc32)s1,Percent Effect,"30 µM, 30.03 µM",37.35%
O=C(NCCCN1CCCCC1)c1ccc(-n2ccc3ccccc32)s1,Percent Effect,"30 µM, 30.03 µM",94.7%
Cn1ccc2c(C(=O)NCCCN3CCCC3)cccc21,Percent Effect,"30.3 µM, […]",16.97%
CCN(CC)CCNC(=O)c1cnc(C(C)(C)C)s1,Percent Effect,"30 µM, 30.03 µM",10.1%
O=C(NCCCN1CCCC1=O)c1ccc(-n2ccc3ccccc32)s1,Percent Effect,"30.3 µM, […]",32.92%
CCN(CC)CCNC(=O)c1ccc(-n2ccc3ccccc32)s1,Percent Effect,"30.3 µM, […]",95.71%
CCC1CN(CC(=O)NCCN(CC)CC)c2ccccc2S1 (stereo not drawn),Percent Effect,"30.3 µM, […]",24.72%
CCOCCCC(=O)Nc1[nH]nc(-c2ccncc2)c1C,Percent Effect,"30.3 µM, […]",25.28%
CC(C)(O)C1CCN(C(=O)Nc2nc(-c3ccccc3)ns2)CC1,Percent Effect,"30 µM, 30.03 µM",46.85%
CC(C)(CO)CCCNC(=O)N1CCc2c(F)ccc(F)c2C1,Percent Effect,"30.3 µM, […]",-32.7%
